# Test results published in PubChem BioAssay (NCI).
# “And” between values parts separate entries of the source, which are not always exact repeats. Identical values can stand only once. This is part of a sample that, as a whole, favours compounds with a hit. Of some 83,000 tested, about 20% had one in any assay.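 96-well plates, one dose, 48 hours. Percent growth reported; active if below 10.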 The source made the active and inactive calls.
# Tested on: MDA-MB-468 breast
# Experiment: NCI-60 one-dose screen, 48 h (100 = growth as untreated, 0 = no growth, -100 = all killed)
# Conditions: 10 µM unless noted
row,SMILES,growth
1,O=C(CCC(=O)c1nc2ncccc2[nH]1)NN1C(=O)CSC1c1ccc(Cl)cc1 (stereo not given),112% (inactive)
2,CC(=O)c1cc(C(=O)c2ccc3c(c2)Sc2ccccc2N3)c2c(C)cccn12,14% (inactive)
3,COc1cccc(/C=C2\COc3ccc(-c4ccccc4)cc3C2=O)c1,7.82% (active)
4,CCOC(=O)c1nn(C2CCCCO2)c2ccc(NC(=O)Cn3nnc4ccccc43)cc12 (stereo not given),105% (inactive)
5,COc1cc2c(Oc3ccc(NC(=O)C4(C(=O)Nc5ccc(F)cc5)CC4)cc3F)ccnc2cc1OCCCN1CCOCC1,12.1% (inactive)
6,c1ccc2cc(Cn3cc(CSc4nc5ccccc5s4)nn3)ccc2c1,106% (inactive)
7,CCCCCCCCCCCCSC(=NC)NC,-9.65% (active) and 32.3% (inactive)
8,O=C(/C=C/C12c3ccccc3C(c3ccccc31)C1C(=O)NC(=O)C12)c1ccc(Br)cc1 (stereo not given),42.7% (inactive)
9,O=C(/C(=C/c1ccc([N+](=O)[O-])cc1)c1ccccc1)c1ccccc1,51.4% (inactive)
10,CCCCN(C)N=Nc1ccc(C(N)=O)cc1,102% (inactive)
11,COc1ccc2nc3cc(Cl)ccc3c(N3CCN(c4ccnc(N5CCN(C)CC5)n4)CC3)c2c1,-51.9% (active)
12,COc1cc2c(cc1O)c(=O)n(CCN(C)C)c1c3cc4c(cc3ncc21)OCO4,-57.9% (active)
13,Cc1cccc2sc(/N=C(\N)C(Cl)(Cl)Cl)nc12,110% (inactive)
14,COc1ccc(/C=N\NC(=O)c2cc(-c3ccc(Br)cc3)n(-c3ccc(S(N)(=O)=O)cc3)n2)cc1,-1.98% (active)
15,COc1ccc(C(=O)c2cc(OC)c(OC)c(OC)c2)cc1/C=C/C(=O)c1ccc(F)cc1,90.4% (inactive)
16,COCCCNc1nc(NC(=O)c2cc(Br)cc(C(F)(F)F)c2)cc(-c2cccnc2)n1,82.8% (inactive)
17,COc1ccc(-c2csc(N(C(=O)N3CCN(c4cc5c(cc4F)c(=O)c(C(=O)O)cn5C4CC4)CC3)c3ccccc3)n2)cc1,7.88% (active)
18,CCCCCCN1C(=O)C2=C(c3ccc(Cl)cc3)Nc3c(c(C)nn3-c3ccccc3)C2c2ccccc21 (stereo not given),84.5% (inactive)
19,CCSc1nnc2c3cc(Br)ccc3n(C)c2n1,115% (inactive)
20,O=C(NNC(=O)c1ccncc1)Nc1ccc([N+](=O)[O-])cc1,106% (inactive)

row,SMILES,growth
1,O=C(O)c1ccc(-n2cc(CNc3ccc(Cl)cc3)c(-c3ccccc3)n2)cc1,102% (inactive)
2,COc1cc(-c2nc(SCc3ccc(C)cc3)[nH]c(=O)c2C#N)ccc1OCc1ccccc1,87.3% (inactive)
3,CCOC(=O)c1sc2ncnc(Nc3ccc4c(cnn4C(=O)Nc4ccc(C)c(Cl)c4)c3)c2c1C,95.1% (inactive)
4,CN(C)S(=O)(=O)c1ccc(-c2nc(C(Cl)Cl)nc3cc(-c4ccccc4)nn23)cc1,60.7% (inactive)
5,COC(=O)[C@H](CCCCNC(=O)OCc1ccccc1)NC(=O)[C@@H](NC(=O)Nc1cc(C(F)(F)F)cc(C(F)(F)F)c1)C(C)C,-12.9% [100 µM] (active)
6,CC(=O)Nc1ncc(S(=O)(=O)c2ccc([N+](=O)[O-])cc2)s1,107% (inactive)
7,Cc1ccc2c(c1)c1nc3cc(C)c(C)cc3nc1n2CCN(C)C,-2.86% (active)
8,COc1ccc(Nc2ncc(Br)c(NCCCNC(=O)c3cccs3)n2)cc1,51.1% (inactive)
9,CC(Oc1ccc(C(=O)NS(=O)(=O)C(C)(C)C)cc1C(F)(F)F)c1ccc(Oc2ccccc2)cn1 (stereo not given),71.8% (inactive)
10,CNc1cc2nc3cc(NC)c(C)cc3cc2cc1C,-11.5% (active)
11,COc1ccccc1NCc1cccn1Cc1ccc(F)cc1,82.6% (inactive)
12,Cc1ccc(-c2csc(/N=C3\C(=O)Nc4ccccc43)n2)cc1,-12.5% (active)
13,CSc1nc(NCCO)c(C#N)c(-c2cccc([N+](=O)[O-])c2)n1,105% (inactive)
14,CCCCCCCCCCCCCC1=NCC[N+]1(CCO)Cc1ccccc1 (stereo not given),-81.2% (active)
15,COc1ccc(NC(=O)CSc2nnc(-c3ccc4nc(-c5ccc(OC)c(OC)c5)[nH]c4c3)o2)cc1OC,92.7% (inactive)
16,O=S(=O)(NCCNc1cc(-c2cn(-c3ccccc3)nc2-c2cccc(O)c2)ccn1)c1cccc(F)c1,15.2% (inactive)
17,CC(C)(C)c1cc(O)c(C(C)(C)C)cc1O,66.2% (inactive)
18,COc1ccc(-c2cc(/C=C3\C(=O)Nc4ccc(Cl)cc43)[nH]n2)cc1,41.7% (inactive)
19,COc1ccc(C(=O)NC(=O)Nc2ccc3c(c2)NC(=O)/C3=C\c2[nH]c(C)c(C(=O)O)c2C)cc1,76.2% (inactive)
20,O=C1CSC(c2ccccc2O)N1c1nnc(Cn2ccnc2)o1 (stereo not given),59.1% (inactive)
